Measurements: the supplement of paper PMC4166925
± gives the standard deviation of the averaged measurements. In all, about 33,000 sequences were measured (“E-score (dimensionless, -0.5 to 0.5)”: median about -0.046, highest 2% from about 0.36 on). Shown is part of a subset that was picked to be rich in the highest values.

System: T1, SpTbr T-box DNA-binding domain (GST fusion)
T1 sequence: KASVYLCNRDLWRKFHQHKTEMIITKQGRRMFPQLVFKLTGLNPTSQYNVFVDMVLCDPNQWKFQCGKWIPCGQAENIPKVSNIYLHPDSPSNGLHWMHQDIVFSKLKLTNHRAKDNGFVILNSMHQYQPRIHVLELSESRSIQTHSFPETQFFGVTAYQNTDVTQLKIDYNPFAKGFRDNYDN
Experiment: PBM E-score of 8-mer (E-score (dimensionless, -0.5 to 0.5)); Tbr is Tbrain of the sea star Patiria miniata (Pm) or the sea urchin Strongylocentrotus purpuratus (Sp); higher = stronger binding preference
Settings: the construct has about 5 more residues each side
Procedure, shortened: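 Primer extension turned Universal Agilent oligonucleotide arrays double-stranded. They were incubated with 200 nM protein in PBS (pH 7.5); the protein was a GST-fused Tbr T-box DNA-binding domain expressed in BL21 E. coli at 20 °C and purified on glutathione. Every ungapped 8-mer was scored from the scanned, quantified probe intensities, and the Universal PBM Analysis Suite gave each an enrichment E-score averaged over duplicate arrays.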

| Sequence | PBM E-score of 8-mer |
| --- | --- |
| CCGCGAAC | 0.338 ± 0.0083 |
| ATATGTGA | 0.242 ± 0.055 |
| AACACGTG | 0.36 ± 0.008 |
| CCGGTGAG | 0.089 ± 0.024 |
| CGCTGTAC | -0.164 ± 0.046 |
| AGGAAACT | -0.0834 ± 0.015 |
| CACCTTAG | 0.401 ± 0.04 |
| GTGTGTAA | 0.27 ± 0.0036 |
| AATGGACC | -0.2776 ± 0.0022 |
| TACACCGA | 0.118 ± 0.1 |
| ATGATAAC | 0.092 ± 0.059 |
| AGAGGAGC | -0.0105 ± 0.083 |
| AACGTGTC | 0.372 ± 0.0067 |
| ACGCATGG | -0.144 ± 0.018 |
| AACTCACG | 0.00507 ± 0.019 |
| CATTCACC | -0.0478 ± 0.011 |
| ATCGTCAC | 0.381 ± 0.011 |
| CTCGGCCC | -0.0368 ± 0.041 |
| CCGTGTTA | 0.158 ± 0.029 |
| CACACACC | 0.454 ± 0.013 |
| ACACTTCC | 0.417 ± 0.016 |
| CGGCGACA | 0.296 ± 0.018 |

| Sequence | PBM E-score of 8-mer |
| --- | --- |
| AAAGTGAC | 0.367 ± 0.032 |
| AACACTTG | 0.3953 ± 0.0019 |
| CCTTTGAG | -0.17 ± 0.018 |
| ACACCCCC | 0.363 ± 0.015 |
| TAGTGACA | 0.417 ± 0.011 |
| GGTTCATA | -0.0395 ± 0.039 |
| CGAGGTCA | 0.0539 ± 0.041 |
| ATAGCACG | 0.34 ± 0.0094 |
| CACCTGCA | 0.346 ± 0.0038 |
| AATGGCCT | -0.0378 ± 0.026 |
| GTATGCAC | 0.0616 ± 0.043 |
| AGTCGCAC | 0.387 ± 0.0041 |
| GCTAACCC | 0.04 ± 0.097 |
| AACCTAAC | -0.0237 ± 0.04 |
| CTGGTGTC | 0.312 ± 0.033 |
| AAACACCG | 0.155 ± 0.0066 |
| CACACCGG | 0.175 ± 0.059 |
| ACGCCACT | 0.285 ± 0.013 |
| CCACCTAG | 0.183 ± 0.046 |
| AGCACTTG | 0.168 ± 0.018 |
| GGGGTAAC | -0.0298 ± 0.022 |
| CACCTACA | 0.371 ± 0.014 |

| Sequence | PBM E-score of 8-mer |
| --- | --- |
| AACGTGTA | 0.135 ± 0.074 |
| CACGTGAC | 0.286 ± 0.042 |
| GTTGACCA | 0.142 ± 0.036 |
| ATGGACAA | 0.101 ± 0.003 |
| AGTCGCAA | 0.132 ± 0.0059 |
| ACCGGTAC | -0.1754 ± 0.0017 |
| GGGTGTAC | -0.0335 ± 0.078 |
| CATGTCGA | -0.0673 ± 0.11 |
| ACCTCACG | 0.239 ± 0.005 |
| TGTGCCAA | 0.364 ± 0.021 |
| CGTGAGAA | 0.347 ± 0.016 |
| ATGTCTAG | -0.0188 ± 0.02 |
| AGTCACAG | 0.0674 ± 0.028 |
| CGGCCCTC | -0.119 ± 0.093 |
| AGCAACAG | -0.0121 ± 0.0042 |
| TAAAGAAA | -0.13 ± 0.11 |
| GTGATCAC | 0.366 ± 0.022 |
| AAGGGAAA | -0.289 ± 0.05 |
| ATCACCTC | 0.387 ± 0.0097 |
| ACACTTTG | 0.379 ± 0.005 |
| AACACACC | 0.326 ± 0.0067 |
| GACGTGAC | 0.235 ± 0.032 |

| Sequence | PBM E-score of 8-mer |
| --- | --- |
| AGGTGGAA | 0.0503 ± 0.028 |
| ACACCTAC | 0.462 ± 0.0061 |
| GATCGTGA | 0.173 ± 0.054 |
| CCGCTACC | 0.162 ± 0.04 |
| GCGCGCCA | 0.133 ± 0.087 |
| GAATCGTA | -0.0254 ± 0.00061 |
| AACTCTTG | -0.0545 ± 0.035 |
| CCAAGTAA | -0.21 ± 0.095 |
| CGTTTGGA | -0.0006 ± 0.068 |
| GCCGACAA | 0.161 ± 0.014 |
| CAGGTGTC | 0.4679 ± 0.0019 |
| GCCCCAAC | 0.133 ± 0.059 |
| CGATTTTA | -0.151 ± 0.033 |
| AGACGTAC | -0.0414 ± 0.071 |
| AGCTGTGC | 0.214 ± 0.041 |
| ATGATGAA | -0.154 ± 0.044 |
| CTAGCACA | 0.271 ± 0.018 |
| AGCAACCA | -0.0779 ± 0.012 |
| ATGTGCGA | 0.47362 ± 0.00026 |
| AATAGCAA | 0.151 ± 0.019 |
